The values below come from PubChem BioAssay (NCI).

The nature of test [1]: NCI Yeast Anticancer Drug Screen. Data for the rad50 strain (AID 155).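 Also: 0% = growth of vehicle-only cultures of the same strain.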 To be noted: S. cerevisiae rad50 strain growth inhibition; at 50.0 µM; active compounds read high. An outline of the steps:
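Genetically altered yeast (DNA repair pathway); compound treatment; growth inhibition vs vehicle ctrl.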

The nature of test [2]: NCI Yeast Anticancer Drug Screen. Data for the mec2-1 strain (AID 157). Particulars: S. cerevisiae mec2-1 strain, at 50.0 µM, active compounds read high. An outline of the steps: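 Cells of the genetically defined mec2-1 yeast strain are incubated with test compound. Inhibition of growth is calculated against vehicle-treated controls.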
Test [3] can be described thus: NCI Yeast Anticancer Drug Screen. Data for the sgs1 mgt1 strain (AID 161).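 Also: 0% = growth of cultures given vehicle only.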 To be noted: S. cerevisiae sgs1 mgt1 strain, at 50.0 µM, active compounds read high. An outline of the steps:
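Inhibition of yeast growth, normalised to vehicle-treated controls, is reported for a strain bearing genetic alterations in DNA damage repair.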

Test [4] in a line: NCI Yeast Anticancer Drug Screen. Data for the cln2 rad14 strain (AID 165).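 Also: 0% = growth equal to vehicle treated cultures.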 To be noted: S. cerevisiae cln2 rad14 strain, at 50.0 µM, active compounds read high. The essentials: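 The screen exposed genetically defined yeast (cln2 rad14) to test compounds and scored growth inhibition relative to vehicle-treated controls.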
Test [5] is described as follows: NCI Yeast Anticancer Drug Screen. Data for the bub3 strain (AID 167). To be noted: S. cerevisiae bub3 mutant strain, at 50.0 µM, active compounds read high. The essentials:
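Yeast carrying a defined mutation is treated with each compound, and growth is compared with that of vehicle-exposed cells to give inhibition.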

A short description of test [6]: NCI Yeast Anticancer Drug Screen. Data for the mlh1 rad18 strain (AID 175). To be noted: S. cerevisiae mlh1 rad18 strain growth inhibition; at 50.0 µM; active compounds read high. The essentials:
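Compound-treated yeast growth, normalised to vehicle controls. Strain bears defined DNA repair mutations.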

About 79,000 compounds went through this panel and 15% of them were active in at least one assay; those are over-represented in the sample as a whole. Values without a mark were called inactive. Active and inactive are the calls of the source. Rule as the data show it: active = growth inhibition above about 70%; inactive = the rest.

As for `O=C(Cn1cc(I)c(C(=O)NCC(O)CO)n1)NCC(O)CO` (stereo unspecified), the growth inhibition in test [1] was -2.2%; in test [2], -8.7%; in test [3], -8.4%; in test [4], 26.9%; in test [5], -5.9%; in test [6], -9.25%.
For `Cc1ccc(S(=O)(=O)N2CCC(N)=N2)cc1`, the growth inhibition is 4.8% in test [1]; -6.7% in test [2]; -3.75% in test [3]; -18.4% in test [4]; 0.45% in test [5]; -4.85% in test [6].
Turning to `COC(=O)c1cc(Cl)ccc1OCC(=O)NCc1ccc(Cl)cc1`, the growth inhibition in test [1] is 9.1%; in test [2], -3.3%; in test [3], 11.8%; in test [4], -5.85%; in test [5] it was -26.1%; in test [6] it was 12.1%.
Turning to `COc1cc2cccnc2c2[nH]c(=O)c3c(c12)CCC3`, the growth inhibition was 13.9% in test [1]; 9.35% in test [2]; -6% in test [3]; -16.4% in test [4]; 7.2% in test [5]; 7.25% in test [6].
In the case of `COC(=O)C1(OC)C(=O)NC2=C1C(=O)c1ccccc1C2=O` (stereo unspecified), the growth inhibition in test [1] was -12.1%; in test [2] it was -13%; in test [3] it was -4.1%; in test [4], -18.8%; in test [5] it was 9.3%; in test [6], 4.8%.
As to `Cc1cc(=O)c2cc(N=Cc3ccc(N(C)C)cc3)ccc2o1`, the growth inhibition in test [1] was 5.25%; in test [2], -10.9%; in test [3], -16.8%; in test [4] it was 17.1%; in test [5], 0.75%; in test [6], 16.1%.
Turning to `Cn1c(-c2ccc3c(c2)OCO3)cc(=O)c2ccccc21`, the growth inhibition in test [1] was -11.2%; in test [2], -17.6%; in test [3] it was -4.9%; in test [4], -4.55%; in test [5], 4.85%; in test [6] it was 0.6%.
On to `COc1ccc2c(N=[N+]=[N-])c(-c3ccccc3)c(=O)oc2c1`, for which the growth inhibition in test [1] is 11.8%; in test [2], 2.6%; in test [3], 35.6%; in test [4], 17.2%; in test [5], 3.15%; in test [6] it was 30.9%.
As for `CC(=O)OC1=C(OC(C)=O)N(S(=O)(=O)c2ccc(C)cc2)CCc2ccccc21`, the growth inhibition in test [1] is 31.4%; in test [2], 20.4%; in test [3] it was 36.6%; in test [4] it was 26.5%; in test [5], 6.5%; in test [6] it was 36%.
In the case of `O=[N+]([O-])c1cc(Cl)c(Cl)c(Cl)c1Cl`, the growth inhibition in test [1] was 17.1%; in test [2], 3.4%; in test [3] it was -1%; in test [4] it was 14.8%; in test [5], 7.3%; in test [6], 31.4%.
`NC(=S)c1ccccc1N=Cc1cccs1`: the growth inhibition in test [1] is 26.8%; in test [2], 16.1%; in test [3], 14.2%; in test [4], -7.7%; in test [5], 53.6%; in test [6] it was 41.5%.
Turning to `O=c1cc(C=Nc2ccc(-c3csc(-c4ccccc4)n3)cc2)[nH]c(=S)[nH]1`, the growth inhibition in test [1] is 97.2% (active); in test [2], 91.2% (active); in test [3], 97.7% (active); in test [4], 97.2% (active); in test [5] it was 96.5% (active); in test [6] it was 98% (active).
Consider `C=CCNC(=S)NCc1ccc(Cl)cc1`, for which the growth inhibition was 21.3% in test [1]; 7.8% in test [2]; 22.7% in test [3]; -46.6% in test [4]; 5.15% in test [5]; 12.1% in test [6].
Consider `O=C(/C=C\c1ccccc1Cl)/C=C/c1ccccc1Cl`, for which the growth inhibition in test [1] is 11.2%; in test [2], 2.75%; in test [3], -4.6%; in test [4], -42.3%; in test [5], -0.35%; in test [6], 11.8%.
Turning to `COc1cccc(NC(=O)c2cccc(C(=O)Nc3cccc(OC)c3)c2)c1`, the growth inhibition in test [1] was 7%; in test [2] it was 5.55%; in test [3], 4.15%; in test [4], -32.8%; in test [5], -2.6%; in test [6], 35%.
On to `CC(C)(C)NC(=O)NCc1ccccc1Cl`, for which the growth inhibition in test [1] was 2.9%; in test [2], -8.1%; in test [3], -2.7%; in test [4], -52.5%; in test [5], -0.75%; in test [6], -8.35%.
For the compound `CCOC(=O)c1cnc(=O)n(Cc2ccccc2)c1N`, the growth inhibition in test [1] is -1.25%; in test [2] it was 0.65%; in test [3], 10.9%; in test [4], 0.45%; in test [5], 0.35%; in test [6], -8.15%.
Regarding `Nc1ccc2c(c1)C(=O)CCCC2`, the growth inhibition in test [1] was 1.55%; in test [2] it was -8.95%; in test [3], -2.15%; in test [4], -10.1%; in test [5], 1.25%; in test [6], 14.1%.
`Nc1cc2c(cc1Br)-c1ccccc1C2Br` (stereo unspecified): the growth inhibition was -6.35% in test [1]; -10.9% in test [2]; 3.7% in test [3]; 10.7% in test [4]; 1.25% in test [5]; 2.7% in test [6].
Consider `CCC(C)CCC(C)(O)CC` (stereo unspecified), for which the growth inhibition in test [1] is 9.7%; in test [2], -9.9%; in test [3] it was -5.4%; in test [4], -43.1%; in test [5], 16.2%; in test [6], 1.35%.
`CCCCCCCCCCCCCCCCCC(=O)NCC[N+](C)(C)C`: the growth inhibition in test [1] was 99% (active); in test [2], 99.5% (active); in test [3], 99.4% (active); in test [4] it was 98.8% (active); in test [5], 98.8% (active); in test [6], 99.2% (active).
